# Test results published in PMC5540273 (PLoS ONE, 2017).
# What was measured:
# Conditions in all cases: concentration: 1 μM, replicates: in singlicate; n = 1
# SNARK = tested on: T1, SNARK
# T1 construct: gene NUAK2
# SNRK = tested on: SNRK
# SRC = tested on: SRC
# SRMS = tested on: SRMS
# SRPK1 = tested on: SRPK1
# SRPK2 = tested on: SRPK2
# SRPK3 = tested on: SRPK3
# STK16 = tested on: STK16
# STK33 = tested on: STK33
# STK35 = tested on: STK35
# STK36 = tested on: STK36
# STK39 = tested on: STK39
# SYK = tested on: SYK
# SgK110 = tested on: SgK110
# TAK1 = tested on: T2, TAK1
# T2 construct: gene MAP3K7
# TAOK1 = tested on: TAOK1
# TAOK2 = tested on: TAOK2
# TAOK3 = tested on: TAOK3
# TBK1 = tested on: TBK1
# TEC = tested on: TEC
# 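Note: KINOMEscan kinase panel screen.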
Structure (SMILES),%Inh (SNARK) [%],%Inh (SNRK) [%],%Inh (SRC) [%],%Inh (SRMS) [%],%Inh (SRPK1) [%],%Inh (SRPK2) [%],%Inh (SRPK3) [%],%Inh (STK16) [%],%Inh (STK33) [%],%Inh (STK35) [%],%Inh (STK36) [%],%Inh (STK39) [%],%Inh (SYK) [%],%Inh (SgK110) [%],%Inh (TAK1) [%],%Inh (TAOK1) [%],%Inh (TAOK2) [%],%Inh (TAOK3) [%],%Inh (TBK1) [%],%Inh (TEC) [%]
CN(C)S(=O)(=O)c1cc(-c2ccc3nccc(-c4cccc(S(N)(=O)=O)c4)c3c2)cnc1N [GSK1669921],22,12,0,0,13,0,19,45,3,8,0,0,0,0,0,18,0,7,2,12
CNC(=O)c1ccccc1Nc1nc(Nc2ccc(N3CCOCC3)cc2)ncc1Cl.Cl [GSK1576028],99.2,0,100,67,98.1,35,78,99.2,98.6,50,85,54,87,90.5,96.1,98.8,83,94.2,93.1,99
COc1cc(Nc2nccc(-c3c(-c4cccc(NC(=O)c5c(F)cccc5F)c4)nn4ccccc34)n2)cc(OC)c1OC [GSK323521],40,0,22,0,0,21,30,15,11,0,19,8,28,0,28,0,0,0,3,21
COCCOCCOc1cc2ncc3c4ccc(C#N)cc4[nH]c3c2cc1OC,83,17,14,0,50,24,27,11,24,18,22,0,5,0,88,0,12,0,89,0
Cc1ccc(C(=O)Nc2ccc(Nc3ccnc4cc(-c5nccs5)ccc34)cc2O)cc1.Cl [GW494702],10,0,60,89,12,31,13,0,9,0,35,0,5,15,0,0,0,0,0,0
COc1cc(Nc2nccc(N3CCC(NC(=O)Nc4cccc(C(C)=O)c4)C3)n2)cc(OC)c1OC (centres unmarked) [GSK1379753],21,0,10,0,50,0,0,83,0,0,30,0,28,0,0,0,0,0,28,0
Fc1ccc(-c2ncn(C3CCNCC3)c2-c2ccnc(Oc3ccc(-c4ccccc4)cc3)n2)cc1 [SB-245391],16,23,11,3,5,0,5,14,21,0,8,14,0,0,42,28,6,20,8,5
COc1cc(Nc2nccc(-c3c(-c4cccc(NC(=O)c5c(F)cccc5F)c4)nn4ncccc34)n2)cc(OC)c1OC [GSK327238],95.2,0,99.9,98.5,38,0,0,67,22,96.9,100,13,74,69,15,58,39,63,12,95.2
COc1cc(Nc2nccc(N3CCC(NC(=O)c4cc5ccccc5s4)C3)n2)cc(OC)c1OC (centres unmarked) [GSK1379760],20,0,21,8,61,0,22,10,0,9,32,0,52,0,12,0,0,0,3,10
Cc1ccc(C(=O)N2CC[C@@H](O)C2)cc1-n1c(C)cc(OCc2ccc(F)cc2F)c(Br)c1=O,0,0,97.7,0,0,0,0,19,2,0,0,0,7,0,0,31,57,0,1,0
